# Laboratory results as given in PubChem BioAssay AID1159580 (chemical genetic matrix, 2015).
# Hit rate of the full screen: of about 5,500 compounds, about 2,000 (36%) were called active. Another 18% or so got no clear call; they are omitted. The list shows a part of the results. A number with no mark means an inactive call. Cut-off read from the data, not from the text of the source: active = normalized growth mostly below about 0.91 (no sharp cut-off); inconclusive = no clear call, values can overlap the other calls; inactive = mostly above about 0.92.
# Test: chemical genetic growth profiling, strain panel (AID 1159580);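 note: tested at 20 µM; growth read once vehicle control cultures reached saturation at 30 °C; 1 = growth at the plate median or of vehicle wells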
# Details: growth OD
smiles,measurement,setting,value
O=C(O)/C=C/C=C/c1ccccc1,normalized growth,"S. cerevisiae deletion strains, locus YJR066W, strain TOR1, stronger effect = lower value",0.162 (active)
same,normalized growth,"S. cerevisiae deletion strains, locus YKL009W, strain mrt4, stronger effect = lower value",0.784 (active)
same,normalized growth,"S. cerevisiae deletion strains, locus YKL068W, stronger effect = lower value",0.854 (active)
same,normalized growth,"S. cerevisiae deletion strains, locus YKL085W, strain MDH1 (second series), stronger effect = lower value",0.773 (active)
same,normalized growth,"S. cerevisiae deletion strains, locus YKL085W, strain MDH1, stronger effect = lower value",0.773 (active)
same,normalized growth,"S. cerevisiae deletion strains, locus YKL160W, strain elf1, stronger effect = lower value",0.831 (active)
same,normalized growth,"S. cerevisiae deletion strains, locus YKR001C, strain vps1, stronger effect = lower value",0.792 (active)
same,normalized growth,"S. cerevisiae deletion strains, locus YKR026C, strain gcn3, stronger effect = lower value",0.808 (active)
same,normalized growth,"S. cerevisiae deletion strains, locus YKR091W, strain srl3, stronger effect = lower value",0.83 (active)
same,normalized growth,"S. cerevisiae deletion strains, locus YLL001W, strain dnm1, stronger effect = lower value",0.782 (active)
same,normalized growth,"S. cerevisiae deletion strains, locus YLL026W, stronger effect = lower value",0.831 (active)
same,normalized growth,"S. cerevisiae deletion strains, locus YLL041C, strain sdh2, stronger effect = lower value",0.829 (active)
same,normalized growth,"S. cerevisiae deletion strains, locus YLR027C, strain aat2, stronger effect = lower value",0.827 (active)
same,normalized growth,"S. cerevisiae deletion strains, locus YLR039C, strain RIC1, stronger effect = lower value",0.832
same,normalized growth,"S. cerevisiae deletion strains, locus YLR058C, strain SHM2, stronger effect = lower value",0.98
same,normalized growth,"S. cerevisiae deletion strains, locus YLR102C, strain apc9, stronger effect = lower value",0.932
same,normalized growth,"S. cerevisiae deletion strains, locus YLR113W, strain HOG1, stronger effect = lower value",0.26 (active)
same,normalized growth,"S. cerevisiae deletion strains, locus YLR221C, strain rsa3, stronger effect = lower value",0.778 (active)
same,normalized growth,"S. cerevisiae deletion strains, locus YLR258W, strain gsy2, stronger effect = lower value",0.817 (active)
same,normalized growth,"S. cerevisiae deletion strains, locus YLR262C, strain YPT6 (second series), stronger effect = lower value",0.518 (active)
same,normalized growth,"S. cerevisiae deletion strains, locus YLR262C, strain YPT6, stronger effect = lower value",0.886
same,normalized growth,"S. cerevisiae deletion strains, locus YLR268W, strain sec22, stronger effect = lower value",0.887
same,normalized growth,"S. cerevisiae deletion strains, locus YLR320W, strain mms22, stronger effect = lower value",0.771 (active)
same,normalized growth,"S. cerevisiae deletion strains, locus YLR330W, strain CHS5, stronger effect = lower value",0.952
same,normalized growth,"S. cerevisiae deletion strains, locus YLR342W, strain FKS1 (second series), stronger effect = lower value",0.882
same,normalized growth,"S. cerevisiae deletion strains, locus YLR342W, strain FKS1, stronger effect = lower value",0.812 (active)
same,normalized growth,"S. cerevisiae deletion strains, locus YLR357W, strain rsc2, stronger effect = lower value",0.732 (active)
same,normalized growth,"S. cerevisiae deletion strains, locus YLR370C, strain arc18, stronger effect = lower value",0.813 (active)
same,normalized growth,"S. cerevisiae deletion strains, locus YLR371W, strain rom2, stronger effect = lower value",0.913
same,normalized growth,"S. cerevisiae deletion strains, locus YLR384C, strain iki3, stronger effect = lower value",0.827 (active)
same,normalized growth,"S. cerevisiae deletion strains, locus YLR418C, strain cdc73, stronger effect = lower value",0.859
same,normalized growth,"S. cerevisiae deletion strains, locus YML016C, strain PPZ1, stronger effect = lower value",0.994
same,normalized growth,"S. cerevisiae deletion strains, locus YML032C, strain rad52, stronger effect = lower value",0.908
same,normalized growth,"S. cerevisiae deletion strains, locus YML120C, strain ndi1, stronger effect = lower value",0.822 (active)
same,normalized growth,"S. cerevisiae deletion strains, locus YML124C, strain tub3, stronger effect = lower value",0.917 (active)
same,normalized growth,"S. cerevisiae deletion strains, locus YMR058W, strain fet3, stronger effect = lower value",0.793 (active)
same,normalized growth,"S. cerevisiae deletion strains, locus YMR078C, strain ctf18, stronger effect = lower value",0.9 (active)
same,normalized growth,"S. cerevisiae deletion strains, locus YMR125W, strain sto1, stronger effect = lower value",0.857 (active)
same,normalized growth,"S. cerevisiae deletion strains, locus YMR129W, stronger effect = lower value",0.824 (active)
same,normalized growth,"S. cerevisiae deletion strains, locus YMR205C, strain PFK2, stronger effect = lower value",0.826 (active)
same,normalized growth,"S. cerevisiae deletion strains, locus YMR223W, strain ubp8, stronger effect = lower value",0.934
same,normalized growth,"S. cerevisiae deletion strains, locus YMR231W, strain pep5, stronger effect = lower value",0.835 (active)
same,normalized growth,"S. cerevisiae deletion strains, locus YMR307W, strain GAS1, stronger effect = lower value",0.924
same,normalized growth,"S. cerevisiae deletion strains, locus YNL067W, strain RPL9B, stronger effect = lower value",0.954
same,normalized growth,"S. cerevisiae deletion strains, locus YNL071W, strain lat1, stronger effect = lower value",0.775 (active)
same,normalized growth,"S. cerevisiae deletion strains, locus YNL153C, strain GIM3, stronger effect = lower value",0.952
same,normalized growth,"S. cerevisiae deletion strains, locus YNL183C, strain NPR1, stronger effect = lower value",0.168 (active)
same,normalized growth,"S. cerevisiae deletion strains, locus YNL209W, strain ssb2, stronger effect = lower value",0.863 (active)
same,normalized growth,"S. cerevisiae deletion strains, locus YNL233W, strain BNI4, stronger effect = lower value",0.949
same,normalized growth,"S. cerevisiae deletion strains, locus YNL248C, strain rpa49, stronger effect = lower value",0.832 (active)
same,normalized growth,"S. cerevisiae deletion strains, locus YNL250W, strain rad50, stronger effect = lower value",0.823 (active)
same,normalized growth,"S. cerevisiae deletion strains, locus YNL271C, strain bni1, stronger effect = lower value",0.772 (active)
same,normalized growth,"S. cerevisiae deletion strains, locus YNL298W, strain CLA4, stronger effect = lower value",0.692 (active)
same,normalized growth,"S. cerevisiae deletion strains, locus YNL307C, strain MCK1, stronger effect = lower value",0.93
same,normalized growth,"S. cerevisiae deletion strains, locus YNL322C, strain KRE1 (second series), stronger effect = lower value",0.746 (active)
same,normalized growth,"S. cerevisiae deletion strains, locus YNL322C, strain KRE1, stronger effect = lower value",0.985
same,normalized growth,"S. cerevisiae deletion strains, locus YNR049C, strain mso1, stronger effect = lower value",0.771 (active)
same,normalized growth,"S. cerevisiae deletion strains, locus YNR052C, strain pop2, stronger effect = lower value",0.925
same,normalized growth,"S. cerevisiae deletion strains, locus YOL006C, strain TOP1, stronger effect = lower value",1.11
same,normalized growth,"S. cerevisiae deletion strains, locus YOL012C, strain htz1",1.04
same,normalized growth,"S. cerevisiae deletion strains, locus YOL147C, strain pex11, stronger effect = lower value",0.927 (active)
same,normalized growth,"S. cerevisiae deletion strains, locus YOR001W, strain rrp6, stronger effect = lower value",0.794 (active)
same,normalized growth,"S. cerevisiae deletion strains, locus YOR061W, strain CKA2, stronger effect = lower value",0.973
same,normalized growth,"S. cerevisiae deletion strains, locus YOR069W, strain VPS5, stronger effect = lower value",0.974
same,normalized growth,"S. cerevisiae deletion strains, locus YOR070C, strain gyp1, stronger effect = lower value",0.831 (active)
same,normalized growth,"S. cerevisiae deletion strains, locus YOR080W, strain dia2, stronger effect = lower value",0.835 (active)
same,normalized growth,"S. cerevisiae deletion strains, locus YOR083W, strain WHI5, stronger effect = lower value",0.808 (active)
same,normalized growth,"S. cerevisiae deletion strains, locus YOR106W, strain vam3, stronger effect = lower value",0.793 (active)
same,normalized growth,"S. cerevisiae deletion strains, locus YOR136W, strain idh2, stronger effect = lower value",0.938
same,normalized growth,"S. cerevisiae deletion strains, locus YOR144C, strain elg1, stronger effect = lower value",0.926 (active)
same,normalized growth,"S. cerevisiae deletion strains, locus YOR184W, strain ser1, stronger effect = lower value",0.928
same,normalized growth,"S. cerevisiae deletion strains, locus YOR231W, strain MKK1, stronger effect = lower value",0.27 (active)
same,normalized growth,"S. cerevisiae deletion strains, locus YOR265W, strain rbl2, stronger effect = lower value",0.836 (active)
same,normalized growth,"S. cerevisiae deletion strains, locus YOR270C, strain vph1, stronger effect = lower value",0.687 (active)
same,normalized growth,"S. cerevisiae deletion strains, locus YOR290C, strain snf2, stronger effect = lower value",0.737 (active)
same,normalized growth,"S. cerevisiae deletion strains, locus YOR316C, strain cot1, stronger effect = lower value",0.932
same,normalized growth,"S. cerevisiae deletion strains, locus YPL051W, strain arl3, stronger effect = lower value",0.83 (active)
same,normalized growth,"S. cerevisiae deletion strains, locus YPL055C, strain LGE1, stronger effect = lower value",0.965
same,normalized growth,"S. cerevisiae deletion strains, locus YPL078C, strain atp4, stronger effect = lower value",0.771 (active)
same,normalized growth,"S. cerevisiae deletion strains, locus YPL106C, strain sse1, stronger effect = lower value",0.821 (active)
same,normalized growth,"S. cerevisiae deletion strains, locus YPL240C, strain hsp82, stronger effect = lower value",0.806 (active)
same,normalized growth,"S. cerevisiae deletion strains, locus YPL256C, strain CLN2, stronger effect = lower value",0.226 (active)
same,normalized growth,"S. cerevisiae deletion strains, locus YPR119W, strain clb2, stronger effect = lower value",0.922 (active)
same,normalized growth,"S. cerevisiae deletion strains, locus YPR141C, strain kar3, stronger effect = lower value",0.877 (active)
same,normalized growth,"S. cerevisiae deletion strains, locus YPR163C, strain tif3, stronger effect = lower value",0.908 (active)
same,normalized growth,"S. cerevisiae deletion strains, locus YPR167C, strain met16, stronger effect = lower value",0.926
same,normalized growth,"S. cerevisiae deletion strains, strain wtn01, stronger effect = lower value",0.926
same,normalized growth,"S. cerevisiae strains, strain wild type, stronger effect = lower value",0.976
